# High-throughput results: PubChem BioAssay, National Center for Advancing Translational Sciences (NCATS)
# TGFb inhibitor – TGF-b pathway inhibition; hit rate 1.2% among 410,000; Potency, µM (titrated, usually from 46.1 µM), inactives show at the top dose activity, negative = inhibition, actives largely listed as inhibitors; AID 588855; HepG2 CAGA-GFP TGF-b/SMAD3 reporter, GFP fluorescence, 18 h; TGF-beta stimulated, 500 pg/mL final; also: % is scaled to controls: 0 for no effect and ±100 for the full control effect; nearly all actives have a fitted effect of over 65% in size
#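 Using HEPG2 CAGA-GFP reporter cells at 1000 cells/well, we pinned test compounds, stimulated with recombinant TGF-beta (500 pg/mL final) and measured total well GFP after 18 h.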
# HT1080 IDH1KD tx – kills HT-1080 cells with IDH1 knockdown. HT-1080 IDH1 knockdown viability, ATP luminescence, 48 h. AID 686971. Potency, µM (titrated, usually from 46.1 µM), for inactives: at the top dose activity, negative = toxicity, actives largely listed as cytotoxic. hit rate 2% among 360,000;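 also: 0% = DMSO wells and -100% = cell-free medium wells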
#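 % activity derives from luminescence (CellTiter-Glo), normalised to DMSO and no-cell wells. HT-1080-IDH1KD cells, 750/well, had 48 h compound exposure at 37 °C.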
# HT1080NT lethal – kills 2HG-producing HT-1080-NT fibrosarcoma cells; HT-1080-NT fibrosarcoma viability, CellTiter-Glo ATP luminescence, 48 h; Potency, µM (series often up to 46.1 µM), without a hit: top-dose activity, negative = less viability, actives largely listed as cytotoxic; hit rate 1.6% among 360,000;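 also: NT is the 2HG producing partner of a matched IDH1 knockdown line; 0% = DMSO-treated cells and -100% = media-only wells without cells; nearly all actives have a fitted effect of over 55% in size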
#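 Compounds were tested in concentration-response format on HT-1080-NT cells for 48 hours at 37 degrees C. Cell viability came from CellTiter-Glo luminescence; curves were classified by r2, response magnitude and activity.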
# DT40 TDP1 CPT – DT40-hTDP1 cell growth loss with CPT; chicken DT40 Tdp1-/-;hTDP1 cells + 20 nM CPT, ATP luminescence, 48 h; Potency, µM (top dose mostly 46.2 µM), for inactives: at the highest dose activity change, negative = growth inhibition, hits mostly inhibitors; hit rate 12% among 420,000; AID 686979; also: % is scaled to controls: 0 for no effect and ±100 for the full control effect; nearly all actives have a fitted effect of over 55% in size
#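 Chicken DT40 Tdp1-/- cells complemented with human TDP1, 400 cells/well, exposed to compounds plus 20 nM camptothecin for at least 48 h at 37 C; viability read as ATP content by CellTiter-Glo luminescence.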
# TDP1 cell noCPT – qHTS for Inhibitors of human tyrosyl-DNA phosphodiesterase 1 (TDP1): qHTS in cells in absence of CPT | DT40 Tdp1-/- hTDP1 cells, no CPT, ATP luminescence, 48 h | Potency, µM (top dose mostly 46.2 µM), for the others: at the top dose activity change, negative = growth inhibition, hits mostly inhibitors | hit rate 15% among 420,000; also: % is scaled to controls: 0 for no effect and ±100 for the full control effect; nearly all actives have a fitted effect of over 55% in size
#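 A cellular qHTS used chicken DT40 cells lacking endogenous Tdp1 but carrying stably transfected human TDP1. Compounds were applied without camptothecin, and cell growth kinetics were judged by ATP-dependent luminescence after ≥48 hr.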
# HepG2 viability – counter-screen for TGF-b inhibitors: cytotoxicity in HepG2 cells. HepG2 CAGA-GFP viability, ATP luminescence, 18 h. Potency, µM (top dose mostly 46.1 µM), inactives show top-dose activity change, negative = cytotoxicity, actives largely listed as cytotoxic. hit rate 0.76% among 410,000
#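 HepG2 CAGA-GFP cells (1000/well, DMEM with 1% FBS) received compound, then TGF-beta at 500 pg/mL final, and were incubated 18 hours at 37 degrees C. Viability was read by CellTiter-Glo luminescence. Media-only wells were set as complete cell-killing and DMSO as no toxicity.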
# The depositor's hits bear a star; ? = inconclusive; . = no result given; ! = not confirmed by another sample; [ ] = another dose, or the depositor's remark. The list is not random: actives were taken first. Their share in the collection is about 17%. Calls follow the shape of the dose curve; as a rule, active = well fitted curve in the direction sought with a large enough effect; inconclusive = small, poorly fitted or top-dose-only effect, or another doubt; inactive = no such curve, though single readings can be large; an effect the other way counts as inactive or inconclusive. Potency is read from the fitted curve at half-maximal effect.
SMILES,TGFb inhibitor,HT1080 IDH1KD tx,HT1080NT lethal,DT40 TDP1 CPT,TDP1 cell noCPT,HepG2 viability
O=c1[nH]cnc2c([N+](=O)[O-])cccc12,0%,10%,9%,-18%,2%,-9%
Nc1ncnc2c1ncn2[C@@H]1O[C@H](CNC(=O)[C@@H](N)CO)[C@@H](O)[C@H]1O,4%,2%,6%,-14%,-14%,7%
CCn1c(CCNC(=O)c2cccs2)nnc1SCC(=O)Nc1nc(-c2ccccc2)cs1,-4%,-6%,2%,16µM*,10µM*,-25%
Cc1ncc(CO)c(/C=N/NC(=S)Nc2cccc(Cl)c2)c1O,?,-24%,-12%,?,16µM*,-36%
O=S1(=O)N[C@H](Cc2ccccc2)COc2cc(N3CCSCC3)ccc21,.,0%,8%,1%,-20%,.
CCOC(=O)C1(NC(=O)C2(N3C(=O)c4ccccc4C3=O)CCCC2)CCCC1,-2%,-10%,-7%,-1%,3%,-29%
O=C(Cn1sc2ccccc2c1=O)Nc1ccccc1,18µM*,?,?,2.3µM*,2.1µM*,-94%
Cc1cccc(NC(=O)c2sc(Cl)nc2-c2ccccc2)c1,-16%,-12%,-1%,?,18µM*,-10%
